Measurements published in the supplement of paper PMC10849652.
Targets with a hit are over-represented here; the source holds about 8,800 in all. About 0.5% of all pairs of compound and target were hits. Values without a mark were called inactive.

How the values were obtained:
Experiment in all cases: log2 fold change, soluble protein after heating vs DMSO (PISA); higher = thermal stabilisation; K562 lysate, 10 uM; active = over 0.2 and 3.5 SD of the protein, either way, in both replicates (recomputed)
[1] = compound: NCC(=O)Nc1ccc(-n2nc(C(F)(F)F)cc2-c2ccc3c(ccc4ccccc43)c2)cc1
Summary of the method: (§1)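 Log-two fold change in thermal stability relative to solvent controls is reported from duplicates. For each sample, crude K562 extract from dounce-homogenised pellets in PBS pH 7.4 with 1 mM MgCl2, at 1 mg/mL protein, was treated with 10 μM compound for 30 min. Aliquots heated for 3 min across 48°C-58°C were pooled, brought to 0.5% NP-40 at 4°C and cleared at 21,000xg for 90 min. The supernatant was quantified by TMTpro 16plex LC-MS/MS with channel sums equalised.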

vorinostat = compound: O=C(CCCCCCC(=O)Nc1ccccc1)NO [vorinostat]
Summary of the method: as §1

silmitasertib = compound: O=C(O)c1ccc2c(c1)nc(Nc1cccc(Cl)c1)c1ccncc12 [silmitasertib]
Summary of the method: as §1

[2] = compound: O=C1NC(=O)C(c2cnc3ccccn23)=C1c1cn2c3c(cc(F)cc13)CN(C(=O)N1CCCCC1)CC2
Summary of the method: as §1

entospletinib = compound: c1cn2cc(-c3ccc4cn[nH]c4c3)nc(Nc3ccc(N4CCOCC4)cc3)c2n1 [entospletinib]
Summary of the method: as §1

Sequence of UniProt O15247 (O15247 whole entry, looked up): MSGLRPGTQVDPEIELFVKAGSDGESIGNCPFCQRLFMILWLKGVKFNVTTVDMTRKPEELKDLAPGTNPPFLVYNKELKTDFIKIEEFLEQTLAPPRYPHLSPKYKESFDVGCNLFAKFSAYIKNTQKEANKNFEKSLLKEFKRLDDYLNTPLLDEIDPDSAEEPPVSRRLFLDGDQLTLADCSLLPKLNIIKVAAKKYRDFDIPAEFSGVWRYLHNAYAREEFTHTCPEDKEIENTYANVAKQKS
Sequence of UniProt P48729 (P48729 whole entry, looked up): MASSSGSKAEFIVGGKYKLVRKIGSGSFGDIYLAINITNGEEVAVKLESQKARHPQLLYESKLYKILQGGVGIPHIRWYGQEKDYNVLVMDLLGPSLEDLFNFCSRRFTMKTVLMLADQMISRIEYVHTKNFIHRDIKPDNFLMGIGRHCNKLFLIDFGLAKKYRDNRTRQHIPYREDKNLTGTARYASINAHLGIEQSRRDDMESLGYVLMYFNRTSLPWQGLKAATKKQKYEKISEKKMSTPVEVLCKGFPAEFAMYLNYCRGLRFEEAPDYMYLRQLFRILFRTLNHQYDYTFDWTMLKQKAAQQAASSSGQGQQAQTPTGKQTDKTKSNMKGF
Sequence of UniProt Q1MSJ5 (Q1MSJ5 whole entry, looked up): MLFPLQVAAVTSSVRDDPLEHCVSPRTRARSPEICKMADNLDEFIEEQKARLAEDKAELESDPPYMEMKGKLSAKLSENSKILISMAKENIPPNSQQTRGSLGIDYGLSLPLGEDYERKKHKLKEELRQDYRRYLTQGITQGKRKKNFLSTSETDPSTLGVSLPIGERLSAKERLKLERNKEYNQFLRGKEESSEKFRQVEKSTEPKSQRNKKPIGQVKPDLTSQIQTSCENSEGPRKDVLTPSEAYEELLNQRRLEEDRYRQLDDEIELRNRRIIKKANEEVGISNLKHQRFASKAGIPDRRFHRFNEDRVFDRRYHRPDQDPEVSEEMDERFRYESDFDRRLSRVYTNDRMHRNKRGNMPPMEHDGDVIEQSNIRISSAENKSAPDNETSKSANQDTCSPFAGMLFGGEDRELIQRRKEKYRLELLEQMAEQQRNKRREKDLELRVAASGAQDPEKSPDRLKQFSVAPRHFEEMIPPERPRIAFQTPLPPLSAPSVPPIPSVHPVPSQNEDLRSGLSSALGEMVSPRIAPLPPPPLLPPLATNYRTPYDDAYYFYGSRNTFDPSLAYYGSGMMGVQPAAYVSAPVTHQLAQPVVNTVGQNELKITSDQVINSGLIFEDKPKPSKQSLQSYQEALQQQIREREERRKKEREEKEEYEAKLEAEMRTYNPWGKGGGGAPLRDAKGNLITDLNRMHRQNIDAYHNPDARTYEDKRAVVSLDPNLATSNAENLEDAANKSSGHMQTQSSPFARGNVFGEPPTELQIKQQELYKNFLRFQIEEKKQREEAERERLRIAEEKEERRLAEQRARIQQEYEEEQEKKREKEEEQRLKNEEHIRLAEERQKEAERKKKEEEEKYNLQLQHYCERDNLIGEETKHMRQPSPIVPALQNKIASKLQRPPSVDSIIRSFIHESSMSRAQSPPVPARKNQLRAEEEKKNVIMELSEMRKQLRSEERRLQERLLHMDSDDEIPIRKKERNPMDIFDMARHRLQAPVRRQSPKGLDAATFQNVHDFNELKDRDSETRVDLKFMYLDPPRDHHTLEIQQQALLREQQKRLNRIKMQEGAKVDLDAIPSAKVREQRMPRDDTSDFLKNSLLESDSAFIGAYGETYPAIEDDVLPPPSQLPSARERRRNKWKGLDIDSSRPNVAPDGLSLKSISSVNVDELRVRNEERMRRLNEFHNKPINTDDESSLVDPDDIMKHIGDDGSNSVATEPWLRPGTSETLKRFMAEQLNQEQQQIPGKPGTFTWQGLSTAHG
Sequence of UniProt Q99704 (Q99704 whole entry, looked up): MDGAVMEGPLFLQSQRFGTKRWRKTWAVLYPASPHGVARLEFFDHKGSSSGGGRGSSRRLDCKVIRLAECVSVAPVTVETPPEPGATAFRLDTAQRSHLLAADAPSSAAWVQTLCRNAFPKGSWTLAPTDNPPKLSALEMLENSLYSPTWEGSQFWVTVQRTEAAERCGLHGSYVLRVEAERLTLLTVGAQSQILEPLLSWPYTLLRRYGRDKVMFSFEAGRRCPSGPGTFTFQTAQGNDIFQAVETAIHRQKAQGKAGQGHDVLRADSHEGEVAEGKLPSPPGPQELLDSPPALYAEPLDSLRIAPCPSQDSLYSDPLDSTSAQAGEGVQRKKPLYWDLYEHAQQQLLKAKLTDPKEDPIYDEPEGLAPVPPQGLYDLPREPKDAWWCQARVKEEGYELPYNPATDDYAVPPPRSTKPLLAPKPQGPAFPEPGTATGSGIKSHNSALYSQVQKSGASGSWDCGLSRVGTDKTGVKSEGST
Sequence of UniProt Q6P3W2 (Q6P3W2 whole entry, looked up): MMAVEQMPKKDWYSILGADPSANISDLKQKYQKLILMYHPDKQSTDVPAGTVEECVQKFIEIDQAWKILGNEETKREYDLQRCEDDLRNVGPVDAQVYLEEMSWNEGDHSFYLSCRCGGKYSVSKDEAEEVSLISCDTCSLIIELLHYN
Sequence of UniProt P26374 (P26374 whole entry, looked up): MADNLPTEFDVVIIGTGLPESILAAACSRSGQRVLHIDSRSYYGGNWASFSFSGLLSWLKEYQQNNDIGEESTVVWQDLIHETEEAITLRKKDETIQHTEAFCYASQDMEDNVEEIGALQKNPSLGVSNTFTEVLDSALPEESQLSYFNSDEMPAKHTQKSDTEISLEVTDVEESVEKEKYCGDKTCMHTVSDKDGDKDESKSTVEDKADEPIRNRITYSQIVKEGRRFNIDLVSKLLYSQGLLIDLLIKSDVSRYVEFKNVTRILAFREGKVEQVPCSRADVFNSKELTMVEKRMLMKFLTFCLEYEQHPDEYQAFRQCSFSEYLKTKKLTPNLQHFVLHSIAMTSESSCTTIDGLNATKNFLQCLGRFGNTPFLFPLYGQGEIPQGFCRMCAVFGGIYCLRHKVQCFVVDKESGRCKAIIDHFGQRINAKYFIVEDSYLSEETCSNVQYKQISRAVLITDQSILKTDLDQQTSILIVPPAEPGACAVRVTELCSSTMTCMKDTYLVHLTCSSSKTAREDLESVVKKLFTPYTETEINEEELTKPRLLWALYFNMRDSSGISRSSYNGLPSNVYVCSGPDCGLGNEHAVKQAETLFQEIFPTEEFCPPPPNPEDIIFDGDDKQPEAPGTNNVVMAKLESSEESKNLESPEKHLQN
Sequence of UniProt P17812 (P17812 whole entry, looked up): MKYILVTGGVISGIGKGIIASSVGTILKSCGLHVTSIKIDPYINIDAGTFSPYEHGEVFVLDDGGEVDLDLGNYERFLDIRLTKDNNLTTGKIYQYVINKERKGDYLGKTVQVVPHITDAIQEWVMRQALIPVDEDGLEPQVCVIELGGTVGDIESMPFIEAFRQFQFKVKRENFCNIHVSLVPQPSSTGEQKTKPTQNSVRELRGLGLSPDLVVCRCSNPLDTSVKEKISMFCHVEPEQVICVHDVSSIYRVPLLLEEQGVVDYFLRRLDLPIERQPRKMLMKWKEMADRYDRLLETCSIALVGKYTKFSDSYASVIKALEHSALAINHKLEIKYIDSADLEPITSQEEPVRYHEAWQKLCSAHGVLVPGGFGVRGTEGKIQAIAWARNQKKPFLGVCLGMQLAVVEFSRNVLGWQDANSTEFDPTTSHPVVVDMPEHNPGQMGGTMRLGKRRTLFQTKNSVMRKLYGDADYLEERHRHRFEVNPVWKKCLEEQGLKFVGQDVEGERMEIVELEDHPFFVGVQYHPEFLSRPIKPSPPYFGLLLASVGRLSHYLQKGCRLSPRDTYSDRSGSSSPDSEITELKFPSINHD
Sequence of UniProt Q8NI60 (Q8NI60 whole entry, looked up): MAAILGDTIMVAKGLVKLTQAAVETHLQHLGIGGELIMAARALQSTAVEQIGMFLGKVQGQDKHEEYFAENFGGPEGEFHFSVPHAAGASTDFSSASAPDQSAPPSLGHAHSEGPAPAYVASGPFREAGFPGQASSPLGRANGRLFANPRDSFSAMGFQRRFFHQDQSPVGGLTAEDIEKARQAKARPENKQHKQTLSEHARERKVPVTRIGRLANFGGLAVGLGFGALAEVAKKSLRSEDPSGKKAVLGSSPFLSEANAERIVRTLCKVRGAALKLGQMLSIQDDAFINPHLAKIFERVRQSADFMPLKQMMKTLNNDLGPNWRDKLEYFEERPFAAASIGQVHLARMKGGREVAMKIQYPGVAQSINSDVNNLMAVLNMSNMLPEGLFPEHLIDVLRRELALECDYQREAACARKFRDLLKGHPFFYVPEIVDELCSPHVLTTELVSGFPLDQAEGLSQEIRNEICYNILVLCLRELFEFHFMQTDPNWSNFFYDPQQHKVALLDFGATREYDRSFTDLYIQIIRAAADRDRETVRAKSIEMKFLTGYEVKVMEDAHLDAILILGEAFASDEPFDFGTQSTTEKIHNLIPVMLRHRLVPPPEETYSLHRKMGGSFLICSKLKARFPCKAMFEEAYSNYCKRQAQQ
Sequence of UniProt Q8TB03 (Q8TB03 whole entry, looked up): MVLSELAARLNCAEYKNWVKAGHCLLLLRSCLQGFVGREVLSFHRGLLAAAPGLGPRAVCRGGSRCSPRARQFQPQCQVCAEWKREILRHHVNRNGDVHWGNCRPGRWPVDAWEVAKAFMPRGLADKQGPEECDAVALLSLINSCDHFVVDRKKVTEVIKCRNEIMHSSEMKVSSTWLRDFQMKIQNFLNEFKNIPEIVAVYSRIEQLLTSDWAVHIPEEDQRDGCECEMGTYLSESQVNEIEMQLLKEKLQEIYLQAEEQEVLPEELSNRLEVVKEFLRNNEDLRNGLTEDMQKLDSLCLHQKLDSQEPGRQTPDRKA
Sequence of UniProt O75911 (O75911 whole entry, looked up): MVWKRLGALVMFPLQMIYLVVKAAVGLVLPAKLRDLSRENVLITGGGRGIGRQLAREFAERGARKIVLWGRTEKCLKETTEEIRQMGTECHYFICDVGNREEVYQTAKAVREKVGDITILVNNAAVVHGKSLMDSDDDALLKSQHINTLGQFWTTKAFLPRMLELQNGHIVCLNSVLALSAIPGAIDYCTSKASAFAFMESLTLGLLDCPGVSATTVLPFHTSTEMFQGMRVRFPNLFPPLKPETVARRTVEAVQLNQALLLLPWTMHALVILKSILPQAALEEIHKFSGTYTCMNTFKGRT

Target | log2 fold change [1] | log2 fold change (vorinostat) | log2 fold change (silmitasertib) | log2 fold change [2] | log2 fold change (entospletinib)
DIAPH1 (UniProt O60610) | 0.013 | -0.014 | 0.009 | -0.02 | -0.003
DHRS3 (UniProt O75911) | 0.032 | -0.055 | -0.062 | 0.025 | 0.096
CHML (UniProt P26374) | 0.029 | -0.286 (active) | 0.003 | -0.022 | 0.006
COQ8A (UniProt Q8NI60) | -0.043 | -0.042 | -0.161 | 0.016 | 0.053
DDAH1 (UniProt O94760) | -0.076 | 0.07 | -0.035 | 0.017 | -0.014
DAZAP1 (UniProt Q96EP5) | 0.032 | -0.031 | 0.014 | 0.032 | -0.001
CMBL (UniProt Q96DG6) | -0.065 | 0.09 | 0.042 | 0.071 | 0.037
CHFR (UniProt Q96EP1) | -0.219 | -0.143 | 0.057 | 0.004 | -0.083
CTPS1 (UniProt P17812) | -0.007 | 0.565 (active) | 0.028 | -0.008 | -0.005
CIC (UniProt I3L2J0) | -0.002 | -0.108 | -0.011 | 0.075 | 0.033
DFFB (UniProt O76075) | -0.003 | 0.258 (active) | -0.025 | 0.013 | -0.011
CLCN3 isoform 2 (UniProt P51790) | -0.059 | -0.286 (active) | 0.033 | -0.024 | 0.046
DIAPH1 (UniProt H9KV28) | -0.002 | 0.087 | 0.084 | -0.083 | -0.113
CXorf38 (UniProt Q8TB03) | 0.092 | -0.227 (active) | -0.013 | 0.042 | -0.073
COL6A5 (UniProt A8TX70) | 0.281 | 0.011 | -0.003 | 0.022 | 0.009
DOK1 (UniProt Q99704) | -0.036 | -0.297 (active) | -0.043 | -0.012 | -0.011
DNAJC5 (UniProt Q9H3Z4) | 0.02 | 0.101 | -0.071 | -0.03 | 0.019
CSNK1A1 (UniProt P48729) | 0.001 | -0.276 (active) | 0.088 | -0.044 | 0.017
DLGAP5 (UniProt Q15398) | -0.008 | -0.252 (active) | -0.002 | -0.006 | -0.004
CSPP1 (UniProt Q1MSJ5) | 0.122 | 0.085 | -0.027 | 0.043 | 0.003
DICER1 (UniProt Q9UPY3) | 0.022 | -0.58 (active) | 0.042 | 0.001 | -0.004
DNAH5 (UniProt Q8TE73) | 0.008 | 0.113 | -0.179 |  | 
DNAJC24 (UniProt Q6P3W2) | -0.159 | 0.053 | -0.017 | -0.014 | -0.046
CLIC2 (UniProt O15247) | 0.022 | -0.369 (active) | -0.018 | 0.029 | 0.005
CWC22 (UniProt Q9HCG8) | -0.012 | -0.156 | 0.032 | -0.016 | 0.015
